Source: PubChem BioAssay AID1845225 (National Center for Advancing Translational Sciences (NCATS), 2023)
Inconclusive results are not listed. Activity calls are given as the source filed them. Calls follow the shape of the dose curve; as a rule, active = well fitted curve in the direction sought with a large enough effect; inconclusive = small, poorly fitted or top-dose-only effect, or effect the other way, or another doubt; inactive = no such curve, though single readings can be large or run the other way.

Experiment: Confirmatory redox qHTS assay for identification of artifact compounds.
Conditions: Amplex Red/HRP redox cycling with DTT, fluorescence; series mostly up to 39 µM
From the text: PI: Alexander Tropsha Ph.D. UNC Eshelman School of Pharmacy University of North Carolina, Chapel Hill, North Carolina Hits from high-throughput screening (HTS) of chemical libraries are often false positives due to their interference with the assay detection technology. In response to this problem, we generated the largest publicly available library of chemical liabilities and developed a free webtool to predict HTS artifacts, both of which are described herein. More specifically, we generated, curated, and integrated HTS datasets for thiol reactivity, redox activity, and luciferase (firefly and nano) activity. Using these curated datasets, we developed and validated several Quantitative Structure-Interference Relationship (QSIR) models to predict nuisance behavior. […] These models were employed for virtual profiling of the National Center for Advancing Translational Science's (NCATS) in-house library, and 256 compounds for each assay were selected for the experimental validation of nuisance behavior. The BA for these external predictions ranged from 58 to 78% for compounds within the applicability domains of the models. […] The models developed in this study, along with aggregation models previously developed by our group (SCAM Detective) were implemented in "Liability Predictor," an online tool which may be used as part of chemical library design or for triaging HTS hits. Both the models and the curated datasets are publicly available at https://liability.mml.unc.edu/.
PROTOCOL TABLE SEQUENCE No. (e.g., 1, 2, 3, etc.); […] (e.g., Cells, Incubation, Reagent, etc.); VALUE; DESCRIPTION. 1; Reagent; 3 uL; Amplex Red and HRP mixture. 2; Compounds and control; 16 nL; Kalypsis pin tool (Wako USA) equipped with a 1536-well pin head. 3; Incubation; 15 min. 4; Reagent; 1 uL; […]. 5; Incubation; 30 min. 6; Detection; Fluorescence, ViewLux microplate reader, 525 nm excitation, 598 nm emission. NOTES (numbers refer to Sequence numbers above) 1. 3 uL of a mixture containing Amplex Red (25 uM final concentration) and horseradish peroxidase (HRP; 250 mU/mL final concentration) in assay buffer (HBSS) was dispensed into all wells of a 1536-well assay plate (solid-bottom black plate; Greiner Bio One, Monroe, NC). 2. […] 3. 15 min. incubation at room temperature protected from light. 4. 1 uL of DTT (prepared fresh; final concentration 250 uM) was dispensed for a final assay volume of 4 uL. 5. Plates were centrifuged (121xg, 15 seconds) and incubated for 30 minutes at room temperature protected from light. 6. Samples were read for fluorescence (Ex/Em = 525(20)/598(25) nm) on a ViewLux CCD imager (PerkinElmer). Data were normalized to DMSO (0% activity) and DA3003 (10 uM final concentration; 100% activity) and the resulting percent inhibition data were fitted to a 4-parameter Hill equation using NCATS in-house software.

outcome, inactive:
COc1cc(OC)c(NC(=O)C(c2ccccc2)N2Cc3ccccc3C2=O)cc1Cl (stereo not given), Cc1cc(NC(=O)c2ccc([S+](=O)([O-])NCc3ccc(Cl)c(Cl)c3)cc2)no1, COc1ccc(CCNC(=O)c2cc(=O)[nH]c3ccc(S(=O)(=O)N4CCCCC4)cc23)cc1OC, O=C1c2ccccc2C(=O)N1c1cnc2ccccc2c1, Cc1ccc(C)c(NC(=O)CN2CCCN(Cc3cccc(Cl)c3)S2(=O)=O)c1, Cc1cc(C)cc(NC(=O)CSc2cc(C)[nH]c(=O)n2)c1, Nc1ccc(F)cc1F, O=C(NC1CCCCCC1)c1ccc(CS(=O)c2ccc(Br)cc2)o1 (stereo not given), O=C1c2oc3ccc(F)cc3c(=O)c2C(c2cccc([N+](=O)[O-])c2)N1CCCN1CCOCC1 (stereo not given), CCOC(=O)C(=O)NCC(c1cccnc1)N1CCN(c2ccccc2)CC1 (stereo not given), COc1cc2c(NC3CCN(C)CC3)nc(N3CCN(C)CC3)nc2cc1OCCCN(C)C, C=C[C@@]1(C)C[C@H](OC(=O)CSC(C)(C)CNC(=O)[C@@H](N)C(C)C)[C@@]2(C)C(C)CC[C@@]3(CCC(=O)[C@@H]32)[C@H](C)[C@H]1O (stereo not given in full), CC1=C(/C=C/C(C)=C/C=C/C(C)=C\C(=O)O)C(C)(C)CCC1, COc1cc2c(NC3CCN(C)CC3)nc(N3CCCN(C)CC3)nc2cc1OCCCN(C)C, O=S(=O)(c1cc(Br)c(Br)s1)N1CCN(c2ccccc2)CC1, CCOC(=O)Cc1cccc(-c2cc(CCCCCCc3ccc(O[C@H]4O[C@H](COC(C)=O)[C@@H](OC(C)=O)[C@H](OC(C)=O)[C@@H]4OC(C)=O)c(-c4cccc(CC(=O)OCC)c4)c3)ccc2O[C@H]2O[C@H](COC(C)=O)[C@@H](OC(C)=O)[C@H](OC(C)=O)[C@@H]2OC(C)=O)c1, CCc1ccc(CN2C(=O)c3ccccc3C2C(=O)NCCc2ccc(OC)c(OC)c2)cc1 (stereo not given), O=C(Nc1cccc(Br)c1)N1CCC(CN2CCCCC2)CC1, Cc1ccc(OCCn2c(CCNC(=O)OC(C)(C)C)nc3ccccc32)cc1, Cc1cccc(C(=O)NCCc2nc3ccccc3n2CCC(C)C)c1, O=C(CSc1nc(-c2ccccc2)[nH]c1-c1ccc(F)cc1)NC1CCCC1, CCOc1ccc(C(=O)N2CCC(c3nc(-c4ccc(S(=O)(=O)N5CCCC5)cc4)no3)CC2)cc1, COc1ccc(Cn2c(C(=O)O)c(CNC3CCCC3)c3ccc(C)cc32)cc1, Cc1ccccc1S(=O)(=O)Nc1cnccc1C(=O)Nc1nc(-c2ccccc2)cs1, COc1ccc(NC(=O)N(Cc2nnc3n2CCCCC3)c2ccc(OC)c(Cl)c2)cc1, COc1cc2c(NC3CCN(C)CC3)nc(N3CCCN(C)CC3)nc2cc1OCCCCC(N)=O, Cc1cccc(NC(=O)CN2C(=O)C(c3ccc(F)cc3)=NC23CCCCCC3)c1, COC(=O)c1c(OCc2ccccn2)cc(=O)n2c1CCN(C(=O)c1n[nH]c3c1CCCC3)CC2, O=C(Cn1nc(-c2ccc(Cl)cc2)ccc1=O)NCCc1ccccc1, CC(C)Oc1ccc(CNC(=O)Cc2ccc(NC(=O)N3CCSc4ncccc43)cc2)cc1, Cc1ccc(C)c(N2CCN(S(=O)(=O)c3cc(Br)cc4c3N(C(=O)C3CC3)CC4)CC2)c1, O=C(Nc1nnc(S(=O)(=O)N2CCCC2)s1)c1ccccc1Cl, Cc1ccc(OCCn2c(CCNC(=O)c3c(F)cccc3F)nc3ccccc32)cc1, CCOc1ccc(CNC(=O)CN2C(=O)CSc3c2c(C)nn3-c2ccccc2)cc1, CCCCN1C(=O)c2[nH]nc(-c3ccccc3O)c2C1c1ccc(C(C)(C)C)cc1 (stereo not given), COc1ccc(C(=O)Nc2ccc(-n3nncc3-c3ccccc3)cc2)cc1OC, Cn1cc(CN(C(=O)Nc2ccc(Cl)c(Cl)c2)C2CCCCC2)c2ccccc21, Clc1ccccc1CNc1ncnc2nc[nH]c12, COc1ccccc1CNC(=O)CCCn1c(=O)c2ccccc2n(CC(=O)Nc2ccc(C)cc2Cl)c1=O, COc1ccccc1Cn1c(CNS(=O)(=O)c2ccc3c(c2)CCCC3)nc2cccnc21
